The results in this text go back to PubChem BioAssay (Tox21).

Assay [1] concerns the target Luciferin 4-monooxygenase (Photinus pyralis) (UniProt P08659). Description: qHTS assay to identify small molecule inhibitors of firefly luciferase (AID 1224835). Further: nearly all actives have a fitted effect of over 25% in size. Further: potency means the concentration at half of the fitted maximal effect. In a few lines: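 Quantitative HTS format; KM concentrations of both substrates. Purified P. pyralis FLuc activity quantified from luminescence images.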
Background: In qHTS, concentration-response curves come from the screen itself.

Assay [2] in a line: qHTS assay to identify small molecule agonists of the constitutive androstane receptor (CAR) signaling pathway - cell viability counter screen (AID 1224836). Further: nearly all actives have a fitted effect of over 45% in size. Further: potency means the concentration at half of the fitted maximal effect. In a few lines:
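Fluorescence from CellTiter-Fluor indicates live cells after 23 h exposure. The human hepatoma line expresses hCAR and a CYP2B6-2.2kb reporter. Incubation medium contains 0.75 uM PK11195 (final).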

Assay [3] has as its target Nuclear receptor subfamily 1 group I member 3 (Homo sapiens) (UniProt Q14994). In words: qHTS assay to identify small molecule antagonists of the constitutive androstane receptor (CAR) signaling pathway (AID 1224838).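 Further: HepG2 cells stably expressing hCAR with CYP2B6 luciferase reporter stimulated by CITCO; nearly all actives have a fitted effect of over 40% in size.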 Further: potency means the concentration at half of the fitted maximal effect. In a few lines: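 Reporter luminescence was quantified after 24 h exposure of hCAR/CYP2B6-2.2kb double-stable HepG2 cells to compounds at 15 concentrations in the presence of 50 nM CITCO final.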

Assay [4] has the same target. In words: qHTS assay to identify small molecule agonists of the constitutive androstane receptor (CAR) signaling pathway (AID 1224839). Further: nearly all actives have a fitted effect of over 15% in size. Further: potency means the concentration at half of the fitted maximal effect.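 On activation: HepG2 cells stably carrying human CAR and a CYP2B6 luciferase reporter; on the % scale 0 is the no-effect control and ±100 the full control effect.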 The procedure, abridged:
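Stable hCAR/CYP2B6-2.2kb HepG2 line in DMEM with 10% FBS; compounds (15 concentrations) and 0.75 uM PK11195 final, 24 h at 37 C/5% CO2, then ONE-Glo luminescence after 30 min.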

The nature of assay [5]: qHTS assay to identify small molecule antagonists of the estrogen related receptor signaling pathway with the pleiotropic PPARgamma coactivator (PGC) from Tox21 10K library - cell viability counter screen (AID 1224840; active means well fitted cell-killing curve with a large enough effect in the repeat runs, not every such curve was filed as active; further: on the % scale 0 is the no-effect control and ±100 the full control effect; nearly all actives have a fitted effect of over 40% in size). The procedure, abridged:
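Here the PGC/ERR cells serve as a cytotoxicity control: they are exposed to compounds for 17.5 hours at 37 C, and live-cell signal is quantified using CellTiter-Fluor fluorescence.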

Assay [6] deals with Thyrotropin receptor (Homo sapiens) (UniProt P16473). Description: qHTS assay to identify small molecule agonists of the thyroid stimulating hormone receptor (TSHR) signaling pathway (AID 1224843; calls by dose curve; further: nearly all actives have a fitted effect of over 45% in size; further: potency means the concentration at half of the fitted maximal effect; on activation: on the % scale 0 is the no-effect control and ±100 the full control effect). In a few lines:
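Cell line HEK293 with TSHR; density 800/well. Exposure 30 min RT. Readout HTRF cAMP (cAMP-d2/anti-cAMP-cryptate), 1 h RT before reading.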

A short description of assay [7]: qHTS assay to identify small molecule agonists of the hypoxia (HIF-1) signaling pathway - cell viability counter screen (AID 1224844; calls by dose curve; further: nearly all actives have a fitted effect of over 50% in size; further: potency means the concentration at half of the fitted maximal effect). The procedure, abridged:
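Multiplexed with the HRE beta-lactamase assay, this viability read used CellTiter-Glo luminescence (30 min, RT) on HRE-bla ME-180 cells treated 17 hrs with compounds in 0.5% dialyzed FBS medium.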

The nature of assay [8]: qHTS assay to identify small molecule agonists of the hypoxia (HIF-1) signaling pathway (AID 1224846; active means well fitted activation curve with a large enough effect in the signal ratio in the repeat runs, not every such curve was filed as active; the % refers to the signal ratio; further: on the % scale 0 is the no-effect control and ±100 the full control effect). The procedure, abridged:
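Hypoxia-pathway activation was scored as increased beta-lactamase from an HRE-controlled reporter in ME-180 cells; plated at 2,000 cells per well with 0.5% dialyzed FBS, they were exposed 17 hrs to compounds and then given CCF4-AM.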

A short description of assay [9]: qHTS assay to identify small molecule agonists of H2AX - cell viability counter screen (AID 1224847; calls by dose curve; further: nearly all actives have a fitted effect of over 30% in size; further: potency means the concentration at half of the fitted maximal effect). In a few lines:
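Viability of CHO-K1 (wild type) cells after 3 hr compound exposure was measured by CellTiter-Glo luminescence.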

Assay [10] can be described thus: qHTS RealTime-Glo MT Cell Viability Assay in HepG2 cells - 24 hour (AID 1224867). Further: nearly all actives have a fitted effect of over 50% in size. Further: potency means the concentration at half of the fitted maximal effect. The procedure, abridged:
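HepG2 suspension premixed with RealTime-Glo reagents is plated at 600 cells per well and left 5 h at 37 C/5% CO2. Compounds in DMSO then go in, and bioluminescence reflecting viable cell number is recorded over 40 h.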

A short description of assay [11]: qHTS RealTime-Glo MT Cell Viability Assay in HEK293 cells - 32 hour (AID 1224868). Further: nearly all actives have a fitted effect of over 50% in size. Further: potency means the concentration at half of the fitted maximal effect. The procedure, abridged:
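Reads taken at 0, 8, 16, 24, 32 and 40 h from the same wells. HEK293 cells (600/well) carried RealTime-Glo reagents from seeding, with compound added after a 5 h settle at 37 C.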

The nature of assay [12]: A CellTox Green Cytotoxicity Assay to monitor cytotoxicity in HEK293 cells - 0 hour (AID 1224869). Further: on the % scale 0 is the no-effect control and ±100 the full control effect; nearly all actives have a fitted effect of over 50% in size. The procedure, abridged: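 Seeding of HEK293 cells together with cytotoxicity dye preceded a 5 h incubation at 37 C/5% CO2. Test compounds in DMSO were then added and fluorescence monitored across 40 h.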
Assay [13] in a line: qHTS RealTime-Glo MT Cell Viability Assay in HepG2 cells - 40 hour (AID 1224870). The procedure, abridged:
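HepG2 cells mixed with RealTime-Glo MT reagents (NanoLuc plus cell-permeant prosubstrate) were seeded at 600 cells/well, incubated 5 h at 37 C/5% CO2, then pinned with compounds in DMSO; nonlytic luminescence tracked viability during 40 h treatment.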

A short description of assay [14]: qHTS assay to identify small molecule agonists of the estrogen related receptor signaling pathway with the pleiotropic PPARgamma coactivator (PGC) from Tox21 10K library (AID 1224842). Further: on the % scale 0 is the no-effect control and ±100 the full control effect; nearly all actives have a fitted effect of over 15% in size. In a few lines:
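PGC/ERR reporter cells (NTP line) were seeded 2,000 per well, rested 6 h at 37 C/5% CO2, then pin-dosed with compounds in DMSO for 18 h at 37 C; luciferase read by One-Glo luminescence after 30 min at room temperature.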

The nature of assay [15]: qHTS assay to identify small molecule agonists of H2AX (AID 1224845; active means well fitted activation curve with a large enough effect in the signal ratio in the repeat runs, not every such curve was filed as active; the % refers to the signal ratio; further: potency means the concentration at half of the fitted maximal effect). The procedure, abridged:
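Wild-type CHO-K1 cells plated overnight, then exposed 3 hr at 37C to compounds at 15 concentrations (0.76% DMSO). Lysed, then HTRF anti-pH2AX(S139)-cryptate/anti-H2AX-d2 detection after 24 hr at room temperature; emissions 665 and 620 nm.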

A short description of assay [16]: qHTS assay to identify small molecule antagonists of the constitutive androstane receptor (CAR) signaling pathway - cell viability counter screen (AID 1224837). Further: on the % scale 0 is the no-effect control and ±100 the full control effect; nearly all actives have a fitted effect of over 45% in size. In a few lines:
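Using CellTiter-Fluor, viability is scored in HepG2 cells stably carrying hCAR and a 2.2kb CYP2B6 reporter after 23 hr compound exposure across 15 concentrations, with CITCO present at 50 nM.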

A short description of assay [17]: qHTS assay to identify small molecule antagonists of the estrogen related receptor signaling pathway with the pleiotropic PPARgamma coactivator (PGC) from Tox21 10K library (AID 1224841; call rule not given here; further: potency means the concentration at half of the fitted maximal effect). The procedure, abridged:
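Each well held 2,000 PGC/ERR cells, pre-incubated six hours (37 C, 5% CO2). Test substances in DMSO were added by pin tool and left for 18 h at 37 C before luciferase detection by One-Glo.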

A short description of assay [18]: qHTS assay to identify small molecule antagonists of the estrogen related receptor (ERR) signaling pathway from Tox21 library (AID 1224848). The procedure, abridged: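 Screening used an ERR reporter line supplied by NTP, exposed for 18 h at 37 C to library compounds delivered in DMSO. Signal was luciferase luminescence developed with ONE-Glo at room temperature for 30 min.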

Assay [19] can be described thus: qHTS assay to identify small molecule agonists of the estrogen related receptor (ERR) signaling pathway from Tox21 library (AID 1224849; calls by dose curve; further: on the % scale 0 is the no-effect control and ±100 the full control effect; nearly all actives have a fitted effect of over 15% in size). The following applies: ERR reporter cell line, ONE-Glo luciferase, 18 h; at 92.4 µM (top of the series) unless noted. The procedure, abridged: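 Six hours post-seeding at 37 C/5% CO2, ERR cells receive DMSO-solubilised compounds; after 18 h at 37 C, ONE-Glo reagent is applied and luminescence recorded.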

Each structure is given as a SMILES string. Values without a mark were called inactive. Results filed as inconclusive are left out. Active and inactive are the calls of the source. Unless noted, the call rests on the fitted dose curve; in most records, active means well fitted curve in the direction sought with a large enough effect in the repeat runs; inconclusive means weak or mixed curves; inactive means no such curve, though single readings can be large; an effect the other way counts as inactive or inconclusive.

Nuclear receptor subfamily 1 group I member 3 (Homo sapiens), sequence (Q14994 whole entry, looked up): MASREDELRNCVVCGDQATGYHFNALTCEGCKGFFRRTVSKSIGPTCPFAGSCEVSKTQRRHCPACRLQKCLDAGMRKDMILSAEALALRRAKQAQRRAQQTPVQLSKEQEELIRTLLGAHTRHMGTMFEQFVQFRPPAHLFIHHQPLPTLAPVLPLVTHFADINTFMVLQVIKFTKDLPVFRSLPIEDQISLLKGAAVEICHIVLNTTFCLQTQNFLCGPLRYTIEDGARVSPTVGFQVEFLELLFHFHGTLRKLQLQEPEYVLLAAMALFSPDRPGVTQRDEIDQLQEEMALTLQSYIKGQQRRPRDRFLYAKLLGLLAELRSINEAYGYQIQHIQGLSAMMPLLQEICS
Luciferin 4-monooxygenase (Photinus pyralis), sequence (P08659 whole entry, looked up): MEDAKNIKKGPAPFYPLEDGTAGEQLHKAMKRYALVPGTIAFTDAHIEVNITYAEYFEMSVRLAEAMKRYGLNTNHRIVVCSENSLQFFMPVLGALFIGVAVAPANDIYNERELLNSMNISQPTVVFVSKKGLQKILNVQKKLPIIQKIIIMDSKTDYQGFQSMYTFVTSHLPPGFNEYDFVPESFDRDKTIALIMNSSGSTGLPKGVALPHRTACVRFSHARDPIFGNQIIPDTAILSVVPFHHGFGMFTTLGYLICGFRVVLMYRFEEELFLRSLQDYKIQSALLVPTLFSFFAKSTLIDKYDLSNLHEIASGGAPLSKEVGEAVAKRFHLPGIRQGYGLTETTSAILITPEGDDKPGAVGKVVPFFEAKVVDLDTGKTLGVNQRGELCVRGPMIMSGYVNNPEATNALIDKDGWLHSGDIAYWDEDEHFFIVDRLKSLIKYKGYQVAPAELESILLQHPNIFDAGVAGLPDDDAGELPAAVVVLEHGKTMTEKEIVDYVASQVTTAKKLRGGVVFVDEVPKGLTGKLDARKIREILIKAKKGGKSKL
Thyrotropin receptor (Homo sapiens), sequence (P16473 whole entry, looked up): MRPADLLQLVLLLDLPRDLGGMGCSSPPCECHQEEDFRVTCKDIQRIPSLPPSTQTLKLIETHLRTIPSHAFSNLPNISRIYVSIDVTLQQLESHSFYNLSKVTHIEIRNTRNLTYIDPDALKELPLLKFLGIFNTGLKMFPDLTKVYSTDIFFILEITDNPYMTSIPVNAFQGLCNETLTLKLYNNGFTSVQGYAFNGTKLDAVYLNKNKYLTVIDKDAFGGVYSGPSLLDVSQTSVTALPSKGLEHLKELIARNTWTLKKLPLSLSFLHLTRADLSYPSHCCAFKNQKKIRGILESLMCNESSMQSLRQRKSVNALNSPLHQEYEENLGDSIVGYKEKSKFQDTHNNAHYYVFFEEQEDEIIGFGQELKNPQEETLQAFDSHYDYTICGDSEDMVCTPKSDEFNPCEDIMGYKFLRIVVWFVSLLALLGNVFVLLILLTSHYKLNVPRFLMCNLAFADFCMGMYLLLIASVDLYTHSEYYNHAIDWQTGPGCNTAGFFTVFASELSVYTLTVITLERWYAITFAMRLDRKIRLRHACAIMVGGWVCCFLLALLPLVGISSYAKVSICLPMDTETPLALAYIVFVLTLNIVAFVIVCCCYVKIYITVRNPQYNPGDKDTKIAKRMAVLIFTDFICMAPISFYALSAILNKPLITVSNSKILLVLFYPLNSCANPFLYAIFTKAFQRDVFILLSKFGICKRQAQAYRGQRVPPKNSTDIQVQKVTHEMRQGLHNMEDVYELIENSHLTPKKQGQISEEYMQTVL

Take `ClC1=C(Cl)[C@]2(Cl)[C@H]3[C@H]([C@H]4C=C[C@H]3C4)[C@@]1(Cl)C2(Cl)Cl`: the Potency entry in [1], in [2], in [3], in assay [5], in assay [7] and in [9] was “inactive” throughout. The Potency result in [10], in assay [11], in assay [12] and in [13] was “inactive” each time. In addition, the Potency in assay [4] is 13.7 µM (active); in assay [6] it was 9.69 µM (active). Also, the molecule was called inactive in assay [8].
Turning to `O=c1ssc(Cl)c1Cl`, the Potency is 17.8 µM (active) in [1]; 61.1 µM (active) in [2]; 54.5 µM (active) in assay [3]; 17.4 µM (active) in assay [7]; 89.8 µM (active) in assay [9]; 21.9 µM (active) in [10]. In addition, the Potency result in assay [4], in assay [14], in assay [15] and in assay [12] was “inactive” each time.
Take `Nc1ccccc1C(=O)OC/C=C/c1ccccc1`: the Potency in assay [1] is 31.8 µM (active); in assay [4], 48.7 µM (active); in assay [9] it was 101 µM (active); in assay [11] it was 24.6 µM (active). The Potency entry in [2], in assay [3], in [5], in assay [6], in assay [10] and in assay [12] was “inactive” each time. Further, the Potency entry in [13] was “inactive”.
`OC(Cc1ccccc1Cl)(Cn1cncn1)C1(Cl)CC1` (stereo unspecified): the Potency result in [1], in assay [16], in assay [3], in assay [5], in [14] and in assay [6] was “inactive” in each case. Besides, the Potency result in [7], in [10], in assay [12] and in assay [13] was “inactive” in each case. Moreover, the Potency was 54.5 µM (active) in assay [17] and 48.6 µM (active) in [18]. Besides, the molecule was classed as inactive in assay [8]. For the same molecule, the activity change, positive = activation in [19] was -38.2%.
Take `Cc1cc(SCc2sc(-c3ccc(C(F)(F)F)c(F)c3)nc2C)ccc1OCC(=O)O`: the Potency entry in assay [2], in assay [16], in assay [3], in assay [4], in assay [5] and in [17] was “inactive” throughout. The Potency entry in assay [14], in assay [15], in assay [10], in assay [12] and in assay [13] was “inactive” each time. Further, in assay [9], the Potency is 101 µM (active). Moreover, in [19], the activity change, positive = activation was -21.2%.
Consider `CC(C)OC(=O)C(O)(c1ccc(Cl)cc1)c1ccc(Cl)cc1`, for which the Potency entry in assay [2], in assay [16], in assay [3], in [5] and in assay [12] was “inactive” in each case. Further, the Potency was 48.6 µM (active) in assay [6]; 54.9 µM (active) in assay [7]; 80 µM (active) in assay [15]; 56.6 µM (active) in assay [9]; 21.9 µM (active) in [11].
